From PubChem BioAssay (EPA / NIEHS) come the findings set out here.

Inconclusive results are not listed. Calls of active or inactive are those of the source. The calls were made as follows: active = hit-call score of the fitted dose curve at least 0.9, where 1 is the maximum; inconclusive = response in the unintended direction; inactive = score below 0.9.

This assay can be described thus: Tanguay_ZF_120hpf_TRUN_legacy: (Legacy) Oregon State University Tanguay Lab 120 Hour Post-fertilization zebrafish Assay for Truncated Body (AID 2283655). The method, then:
Tanguay_ZF_120hpf_legacy is a whole embryo, multiplexed endpoint assay using zebrafish larvae exposed for 120 hours post fertilization on a 96-well plate.Tanguay_ZF_120hpf_TRUN_legacy is one of one assay component(s) measured or calculated from the Tanguay_ZF_120hpf_legacy assay. It is designed to make measurements of zebrafish development as detected with brightfield microscopy of developing zebrafish embryos.Data from the assay component Tanguay_ZF_120hpf_TRUN_legacy was analyzed into 1 assay endpoints. This assay endpoint, Tanguay_ZF_120hpf_TRUN_legacy, was analyzed in the positive analysis fitting direction relative to DMSO as the negative control and baseline of activity. Using a type of morphology reporter, gain-of-signal activity can be used to understand changes in developmentals as they relate to the whole embryo. To generalize the intended target to other relatable targets, this assay endpoint is annotated to the zebrafish development intended target family, where the subfamily is embryonic morphogenesis.
Zebrafish husbandry: Tropical 5D wild-type adult zebrafish were housed in at an approximate density of 1000 per 100 gallon tank at the Sinnhuber Aquatic Research Laboratory, Oregon State University, Corvallis, OR. Each tank was kept at standard laboratory conditions of 28C on a 14-h light/10-h dark photoperiod in fish water consisting of reverse osmosis water supplemented with a commercially available salt (Instant Ocean). Spawning funnels were placed into the tanks the night prior, and embryos were collected and staged. To increase bioavailability, the chorion was enzymatically removed using pronase (63.6mg/ml, >/= 3.5U/mg, Sigma-Aldrich: P5147) at 4 hours post fertilization (hpf) using a custom automated dechorionator.Chemical exposures: Six hpf dechorionated embryos were placed 1 embryo per well in a 96-well plate prefilled with 90 ul of EM using automated embryo placement systems (AEPS). Ten microliters of each row of dilution plate 2 was added to 2 exposure plates. The final DMSO concentration used was 0.64% (vol/vol). Thirty-two embryos were also exposed to 5uM trimethyltin chloride (positive control). Plates were sealed to prevent evaporation and foil covered to reduce light exposure and kept in a 28C incubator. Embryos were statically exposed until 120 hpf. At 24 hpf, embryos were assessed for photomotor response using a custom photomotor response analysis tool (PRAT) and for developmental toxicity endpoints (MO24: mortality at 24 hpf, DP: developmental progression, SM: spontaneous movement, and NC: notochord distortion). At 120 hpf, locomotor activity was measured using Viewpoint Zebralab and assessed for 18 endpoints. Zebrafish acquisition and analysis program (ZAAP), a custom program designed to inventory, acquire, and manage zebrafish data, was used to collect developmental endpoints as either present or absent (i.e., binary responses were recorded). If mortality occurred for an embryo (at either 24 or 120 hpf), the non-mortality endpoints were not measured.
Consider `CC(C)(C)c1ccccc1O`, for which the result was inactive.

As to `Cc1cc(C)cc(C)c1`, the outcome was inactive.

Consider `CN(C)C(=S)S`, for which the call was inactive.

Regarding `O=C(N[C@H]1CN2CCC1CC2)c1ccc2c(c1)OCCO2`, the compound was classed as inactive.

As to `Oc1cc(Cl)c(Cl)cc1Cl`, the result was inactive.

In the case of `Clc1cccc(Cl)c1`, the compound was classed as inactive.

Regarding `Clc1cccc(Cl)c1Cl`, the outcome was inactive.

With `Oc1c(Cl)cc(Cl)cc1Cl`, the call was inactive.

For `CCCCCCCCCCCCc1cccc(S(=O)(=O)O)c1`, the call was inactive.

For `OCCN(CCO)CCO`, the outcome was inactive.

Regarding `O=C(O)C1(c2ccc3c(c2)OC[C@H](Cc2ccc(-c4ccccc4)cc2)[C@H]3O)CCCC1`, the compound was classed as inactive.
